# Test results reported in PubChem BioAssay (EPA / NIEHS).
# Inconclusive results are not listed. Activity calls are given as the source filed them. Rule for the calls: active = hit-call score of the fitted dose curve at least 0.9, where 1 is the maximum; inconclusive = response in the unintended direction; inactive = score below 0.9.
# Target: AR (gene 367) (UniProt P10275)
# Test: ACEA_AR_agonist_80hr: ACEA Biosciences xCELLigence Real-Time Cell Analysis on Androgen Receptor Agonism for Proliferation (AID 2283783);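 note: hits increase impedance growth signal above DMSO baseline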
# Method in brief: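 22Rv1 human prostate cancer cells were seeded after preconditioning in assay medium and monitored overnight, then dosed in an eight-point 1:4 dilution series from 100 uM (≤0.5% DMSO). Impedance-based growth was read at 80 h, gain-of-signal versus DMSO.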
# Chain of AR (gene 367) (P10275 whole entry, looked up): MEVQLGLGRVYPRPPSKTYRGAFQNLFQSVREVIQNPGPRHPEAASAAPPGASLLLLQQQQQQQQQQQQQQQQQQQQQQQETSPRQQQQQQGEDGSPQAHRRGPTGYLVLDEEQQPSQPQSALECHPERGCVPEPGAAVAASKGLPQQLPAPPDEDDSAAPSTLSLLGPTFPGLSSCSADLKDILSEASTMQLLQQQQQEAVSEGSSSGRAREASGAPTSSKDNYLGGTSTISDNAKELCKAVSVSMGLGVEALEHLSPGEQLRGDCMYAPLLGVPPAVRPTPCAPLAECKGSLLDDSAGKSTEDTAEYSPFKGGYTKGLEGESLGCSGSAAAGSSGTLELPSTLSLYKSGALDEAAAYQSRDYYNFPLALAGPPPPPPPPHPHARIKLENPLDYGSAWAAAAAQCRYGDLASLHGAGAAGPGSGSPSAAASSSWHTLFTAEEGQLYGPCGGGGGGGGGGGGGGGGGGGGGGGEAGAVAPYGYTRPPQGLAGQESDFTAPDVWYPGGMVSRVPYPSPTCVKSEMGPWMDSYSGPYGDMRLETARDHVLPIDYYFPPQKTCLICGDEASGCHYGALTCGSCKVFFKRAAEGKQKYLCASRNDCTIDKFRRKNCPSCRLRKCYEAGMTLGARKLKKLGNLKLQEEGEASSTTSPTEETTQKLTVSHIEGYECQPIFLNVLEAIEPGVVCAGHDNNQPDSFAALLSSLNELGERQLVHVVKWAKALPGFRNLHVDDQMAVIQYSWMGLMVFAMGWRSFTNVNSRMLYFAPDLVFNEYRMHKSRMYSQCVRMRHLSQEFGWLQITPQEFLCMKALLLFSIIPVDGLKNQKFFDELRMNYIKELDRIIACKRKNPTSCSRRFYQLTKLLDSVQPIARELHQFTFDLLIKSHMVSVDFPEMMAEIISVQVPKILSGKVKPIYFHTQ
SMILES,outcome,AC50
Oc1cc2ccccc2c2ccccc12,inactive,–
O=c1c(-c2ccc(O)cc2)coc2cc(O)ccc12,inactive,–
Nc1cccc2c(N)cccc12,–,0.115 µM (active)
CC[C@H](c1ccc(O)cc1)[C@@H](CC)c1ccc(O)cc1,inactive,–
CCCCCCCCCCCCc1ccccc1S(=O)(=O)O,inactive,–
N#C[C@@H]1CC(F)(F)CN1C(=O)CNC1CC2CCC(C1)N2c1ncccn1 (stereo partly specified),inactive,–

# Target: AR (gene 367) (UniProt P10275)
# Test: ACEA_AR_antagonist_80hr: ACEA Biosciences xCELLigence Real-Time Cell Analysis on Androgen Receptor Antagonism for Proliferation (AID 2283787);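 note: hits lower the impedance growth signal relative to DMSO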
# Method in brief: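 Impedance readout (RT-CES), 80 h post-dose; loss-of-signal vs DMSO baseline. 22Rv1 cells in assay medium. Compounds: 8-pt 1:4 series, max 100 uM final, up to 0.5% DMSO; n = 2.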
SMILES,AC50,outcome
Oc1cc2ccccc2c2ccccc12,8.26 µM (active),–
O=c1c(-c2ccc(O)cc2)coc2cc(O)ccc12,–,inactive
Cc1oc(-c2ccccc2)nc1CCOc1ccc(C[C@H](Nc2ccccc2C(=O)c2ccccc2)C(=O)O)cc1,8.01 µM (active),–
Nc1cccc2c(N)cccc12,77.8 µM (active),–
CCC(=C(c1ccc(O)cc1)c1ccc(OCCN(C)C)cc1)c1ccccc1,7.6 µM (active),–
CC[C@H](c1ccc(O)cc1)[C@@H](CC)c1ccc(O)cc1,10.9 µM (active),–
CCCCCCCCCCCCc1ccccc1S(=O)(=O)O,72.9 µM (active),–
N#C[C@@H]1CC(F)(F)CN1C(=O)CNC1CC2CCC(C1)N2c1ncccn1 (stereo partly specified),–,inactive
O=C(O)c1ccccc1C(c1ccc(O)cc1)c1ccc(O)cc1,–,inactive

# Tested on: not listed separately
# Test: ATG_M_06_XSP1: Attagene TRANS-FACTORIAL Multi-Species (XSP1) HepG2 Assay for M06 Transcription Factor (Internal Marker) (AID 2283790)
# Method in brief: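 Transfected HepG2 multi-reporter system treated 24 h in the presence of 3 nM 6-alpha-fluorotestosterone. The M06 internal marker transcript was quantified by RT-PCR with capillary electrophoresis as a background control, and gain of signal was scored versus DMSO.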
row,SMILES,outcome
1,Cc1oc(-c2ccccc2)nc1CCOc1ccc(C[C@H](Nc2ccccc2C(=O)c2ccccc2)C(=O)O)cc1,inactive
2,CC[C@H](c1ccc(O)cc1)[C@@H](CC)c1ccc(O)cc1,inactive
3,CCC(C)(C)C1CCC(O)CC1 (stereo unspecified),inactive

# Tested on: not listed separately
# Test: ATG_M_61_XSP1: Attagene TRANS-FACTORIAL Multi-Species (XSP1) HepG2 Assay for M61 Transcription Factor (Internal Marker) (AID 2283797)
# Method in brief: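 HepG2 cells transiently transfected with multiplexed GAL4-driven reporter units, dosed 24 h with 3 nM 6-alpha-fluorotestosterone present. Reporter mRNA quantified by RT-PCR, 6-FAM labelling, HpaI digestion and capillary electrophoresis; internal-marker background control, gain of signal versus DMSO.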
row,SMILES,outcome
1,Cc1oc(-c2ccccc2)nc1CCOc1ccc(C[C@H](Nc2ccccc2C(=O)c2ccccc2)C(=O)O)cc1,inactive
2,CC[C@H](c1ccc(O)cc1)[C@@H](CC)c1ccc(O)cc1,inactive
3,CCC(C)(C)C1CCC(O)CC1 (stereo unspecified),inactive
